Giardia kill: kills Giardia lamblia | Giardia lamblia trophozoite viability | activity change, % at 7.66 µM, hits read low | 0.15% of 340,000 active; in the data active = activity change below about -80%; inconclusive = between about -30% and that limit;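 also: parasites exposed to compound for two days anaerobically before the ATP read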
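Viability, read as ATP luminescence: trophozoites at 100 cells/well, compound added, 48 hrs anaerobic at 37 deg C, then 15-30 min room-temperature development before reading.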
KB-V1 cytotox: kills drug-selected multidrug resistant KB-V1 cells; 3.4% of 400,000 active; Potency, µM (highest dose often 46.1 µM), usual class: cytotoxic; KB-V1 MDR cells viability, CellTiter-Glo, 72 h; also: nearly all actives have a fitted effect of over 60% in size
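qHTS viability screen in drug-selected KB-V1 MDR cells: 72 h compound treatment at 37 degrees C, ATP luminescence end point.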
MCF10A rerep: induces DNA re-replication in MCF 10a normal breast cells | 2.9% of 350,000 active | MCF 10A DNA re-replication, Hoechst nuclear intensity, 48 h | Potency, µM (top dose mostly 46.1 µM), hits mostly activators; also: nearly all actives have a fitted effect of over 50% in size
KB-3-1 tox: KB-3-1 parental cell cytotoxicity; KB-3-1 viability, CellTiter-Glo ATP luminescence, 72 h; Potency, µM (doses to about 46.1 µM), hits mostly cytotoxic; 1.4% of 400,000 active; AID 1347075; also: nearly all actives have a fitted effect of over 60% in size
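Here the drug-naive KB-3-1 line serves as comparator for MDR sub-line selectivity; cells received compound titrations, 72 h at 37 °C, then CellTiter-Glo readout.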
ASM inhibitor: blocks human secretory acid sphingomyelinase. P17405. AID 504937. Potency, µM (doses to about 57.5 µM), usual class: inhibitors. placental ASM, HMU-PC fluorogenic substrate, 60 min. 0.006% of 340,000 active
Target sequence (P17405 47-631 limits assumed): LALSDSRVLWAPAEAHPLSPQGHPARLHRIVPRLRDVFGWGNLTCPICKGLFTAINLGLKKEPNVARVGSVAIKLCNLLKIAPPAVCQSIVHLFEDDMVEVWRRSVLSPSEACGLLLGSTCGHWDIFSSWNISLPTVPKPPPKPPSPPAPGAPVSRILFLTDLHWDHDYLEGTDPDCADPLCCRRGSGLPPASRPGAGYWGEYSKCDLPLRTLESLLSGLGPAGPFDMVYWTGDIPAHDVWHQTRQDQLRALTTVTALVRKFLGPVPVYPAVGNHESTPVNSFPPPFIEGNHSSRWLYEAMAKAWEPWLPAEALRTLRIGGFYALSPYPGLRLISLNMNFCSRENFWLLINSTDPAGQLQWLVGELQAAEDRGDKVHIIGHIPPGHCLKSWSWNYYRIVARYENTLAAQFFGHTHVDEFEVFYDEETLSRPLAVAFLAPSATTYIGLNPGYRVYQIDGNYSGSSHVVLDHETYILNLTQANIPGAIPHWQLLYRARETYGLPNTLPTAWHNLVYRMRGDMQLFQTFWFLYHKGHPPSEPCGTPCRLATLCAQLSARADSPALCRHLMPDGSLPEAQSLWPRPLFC
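HMU-PC0 cleavage (9 uM final) by human placental ASM, 60 min at 37 °C following 10 min compound exposure at RT; stopped at pH 10, fluorescence Ex 386/Em 447 nm.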
SW480 rerep: DNA re-replication induction in SW480 cells; SW480 DNA re-replication, Hoechst DNA content imaging, 48 h; Potency, µM (highest dose often 46.1 µM), most hits filed as activators; 1.8% of 340,000 active; AID 624297; also: nearly all actives have a fitted effect of over 55% in size
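Cells (250 per well) received 23 nL compound or DMSO by pin tool and were kept 48 hr at 37 C, 5% CO2. Nuclei were then stained with Hoechst for 40 min and scanned for DNA content.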
Numbers stand for hits; – = inactive; ? = inconclusive; · = no result shown; [ ] = remark or other dose. Sampled rows, rich in hits. Any-hit rate of the full collection: about 6.9%. Unless noted, calls follow the shape of the dose curve; as a rule, active = well fitted curve in the direction sought with a large enough effect; inconclusive = small, poorly fitted or top-dose-only effect, or another doubt; inactive = no such curve, though single readings can be large; an effect the other way counts as inactive or inconclusive.

SMILES	Giardia kill	KB-V1 cytotox	MCF10A rerep	KB-3-1 tox	ASM inhibitor	SW480 rerep
Cc1ccccc1NC(=O)c1c(C)oc2ccc(O)c(CN3CCCC3)c12	·	–	·	–	·	·
Cc1nc(N2CCOCC2)c2oc3ccccc3c2n1	–	15µM	?	–	–	–
O=C(CCN1C(=O)/C(=C/c2ccccc2F)SC1=S)NCCCn1ccnc1	–	–	21µM	–	–	–
O=C(CSc1nc(-c2ccco2)cc(C(F)(F)F)n1)Nc1ccc2c(c1)OCO2	–	18µM	–	?	–	–
CCOC(=O)c1ccc(Nc2nc(-c3cccnc3)nc3ccccc23)cc1	–	–	18.4µM	–	–	?
COc1ccccc1NC(=S)N/N=C/c1ccc(O)cc1	–	20.6µM	–	?	–	–
CC(Nc1nc(-c2cccnc2)nc2ccccc12)c1ccc(F)cc1 (centres undefined)	–	18.4µM	?	?	–	–
O=S(=O)(c1ccccc1)N1CCC(O)(CSc2ccc(Cl)cc2)CC1	–	23µM	?	?	–	–
CCc1n[nH]c(=S)n1/N=C/c1ccc(-c2ccc(Br)cc2)o1	–	–	18.4µM	–	–	–
COc1cc(C(=O)Nc2nnc(C3=COCCO3)o2)cc(OC)c1OC	–	?	–	?	–	–
Cc1onc(-c2ccccc2)c1C(=O)NC(=S)NNC(=O)c1ccc(O)cc1O	–	3.3µM	?	4.6µM	–	–
CC1Cc2ccccc2N1C(=O)CSc1nnc(-c2ccccc2Cl)o1 (centres undefined)	·	–	·	–	·	·
CSCCC(NC(=O)COc1ccccc1)C(=O)OCC(=O)c1ccccc1 (centres undefined)	–	–	–	–	–	–
COc1ccc(OC)c(/C=C/c2cc3ccccc3cn2)c1	·	–	·	5.2µM	·	·
COc1cc(/C=N/O)cc(Br)c1OCC(=O)NCc1ccccc1	–	16µM	–	–	–	–
Cc1cc(C)c2c(N)c(C(=O)Nc3ccccc3Br)sc2n1	–	–	5.8µM	–	–	18µM
O=C(Nc1cccc(F)c1)C1CC(=O)N(c2ccc(Br)cc2)C1 (centres undefined)	–	–	–	–	–	–
C#CCNC(=O)C[C@@H]1C[C@@]2(C(=O)OCC)CCCC=C2N(Cc2cccc3ccccc23)C1=O	·	?	·	–	·	·
O=C(CCc1ccccc1)NC(=S)Nc1cccc(Br)c1	–	–	16µM	–	–	–
CC(=O)c1cc(-c2ccccc2)n(CC(=O)NC2CCCCCC2)c1C	·	–	·	–	·	·
CCOc1ccc2nc(N3CCCC(C(=O)NCc4ccc(OC)cc4)C3)sc2c1 (centres undefined)	·	–	·	–	·	·
CC1CC=CC2C1C(=O)N(Cc1ccccc1)C2c1ccc(-c2ccc(F)cc2)cc1F (centres undefined)	–	·	·	·	·	·
Cc1ccccc1CNC(=O)c1ccccc1NC(=O)c1nsc2ccccc12	·	–	·	–	·	·
N#Cc1nc(-c2ccc(COc3ccc(Cl)cc3)o2)oc1N1CCC(C(N)=O)CC1	·	?	·	–	·	·
O=C(NC1CCCc2ccccc21)C1CCN(c2c3c(nc4ncnn24)CCC3)CC1 (centres undefined)	–	21µM	–	–	–	–
SMILES	Giardia kill	KB-V1 cytotox	MCF10A rerep	KB-3-1 tox	ASM inhibitor	SW480 rerep
CC(NC(=O)c1ccccc1NC(=O)CN1CCN(c2ccccc2O)CC1)c1ccccc1 (centres undefined)	–	?	–	–	–	–
Cc1ccc2[nH]cc(CCNC(=O)c3cccnc3)c2c1	–	–	21µM	–	–	–
Cc1noc(C)c1CSCC(=O)Nc1cccc(C(F)(F)F)c1	–	·	18.4µM	·	–	–
Cc1cn2c(=O)cc(COc3cccc(NC(=O)c4ccccc4Cl)c3)nc2s1	·	–	·	–	·	·
Cc1cc(C)c(C)c(OCCOCCN2CCN(C)CC2)c1	–	–	21µM	–	–	–
CCn1c(/C=C/N(C)c2ccccc2)[n+](CC)c2ccc(Cl)cc21	–	–	–	5.2µM	–	–
Cc1ccc(NC(=O)c2cc(NC(=O)c3ccccc3C(=O)O)ccc2N2CCCCC2)cc1	–	–	–	–	–	–

Source: PubChem BioAssay
